# Experimental data from ChEMBL document CHEMBL1157539, “Thousands of chemical starting points for antimalarial lead identification” (Nature, 2010).
# Columns and labels:
# Type in all cases: functional
# [1] = system: Plasmodium falciparum; test: GSK_TCMDC: Inhibition of Plasmodium falciparum 3D7 in whole red blood cells, using parasite LDH activity as an index of growth. Test compounds present at 2uM
# [2] = system: Plasmodium falciparum; test: GSK_TCMDC: Inhibition of Plasmodium falciparum Dd2 in whole red blood cells, using parasite LDH activity as an index of growth. Test compounds present at 2uM
# [3] = system: HepG2; test: GSK_TCMDC: Percent inhibition of human HepG2 cell line. Test compounds present at 10uM.
Compound,Inhibition [1],Inhibition [2],Inhibition [3]
CN1CCCc2ccc(NC(=O)c3cnc(-c4ccccc4)cn3)cc21,87%,82%,24%
O=C(O)C(F)(F)F.O=S(=O)(NCCN1CCCC1)c1ccc(-c2ccc(CNCc3ccc(F)cc3)cc2)s1,100%,44%,42%
COc1ccc(NC(=O)Nc2ccc(-c3ccc(-c4nc5cccc(C)c5[nH]4)s3)cc2)cc1,100%,96%,74%
CCCNCc1ccc(-c2ccc(CN(C(=O)c3nn(-c4ccccc4)nc3C)C3CC3)cc2)nc1.O=C(O)C(F)(F)F,100%,0%,23%
Cc1cc(Nc2cccc(C(F)(F)F)c2)nc(NCc2ccccc2)n1,100%,95%,17%
Cc1ccc(NC(=O)c2ccc(C(=O)NC3CCN(CC4CCCCC4)CC3)cc2)cc1.O=C(O)C(F)(F)F,93%,0%,36%
Cc1ccc(C(=O)NC2CCN(CCNC(=O)Nc3cc(C)nc4ccccc34)CC2)cc1,98%,76%,0%
O=C(Nc1cccc(CN2CCN(Cc3ccc(O)cc3)CC2)c1)c1ccc(-c2ccccc2)cc1.O=C(O)C(F)(F)F,100%,67%,40%
COc1cccc2cc(C(=O)N[C@@H](CC(C)C)C(=O)N[C@H](C=NN3CCOC3=O)CC(C)C)oc12,90%,72%,4%
CC(C)OCCCNC(=O)c1nc(-c2cccc(C(F)(F)F)c2)sc1C(C)C,94%,34%,0%
CN(CC(=O)Nc1ccc(F)cc1)C(=O)c1ccc(-c2ccc(F)cc2)o1,89%,84%,3%
CC(C)NCc1ccc(-c2cccc(-c3nc4ccccc4[nH]3)c2)cc1.O=C(O)C(F)(F)F,100%,34%,21%
O=C1C(c2ccccc2)=C(Nc2ccc(OC(F)(F)F)cc2)c2ccccc21,96%,96%,18%
COC(=O)c1ccc(CCC(C)NCC(O)c2cccc(C(F)(F)F)c2)cc1.Cl (configuration not stated),99%,99%,16%
CCOC(=O)CCCOc1cc(Cc2cnc(N)nc2N)cc(OC)c1OC,97%,3%,12%
COc1ccc2nccc(N3CCN(CCNCc4ccc5c(n4)NC(=O)CO5)CC3)c2n1.Cl,98%,12%,10%
CCN(CC)CCn1c2ccccc2c2ccc(C(=O)Nc3ccc4sc(C)nc4c3)cc21.Cl,84%,26%,97%
FC(F)(F)c1ccc2[nH]ccc(=NN=Cc3ccc(Cl)cc3)c2c1,100%,53%,5%
Cc1sc(C)c(CNCCCNc2cc(=O)c3ccccc3[nH]2)c1Br.Cl,93%,15%,0%
CCCN(CCC)CCCNc1ccc(C(=O)Nc2ccc(C(C)C)cc2)cc1[N+](=O)[O-],98%,38%,17%
COC(=O)c1ccc2c(-c3nc4ccc(OC)cc4[nH]3)c[nH]c2c1,95%,31%,0%
CCCn1cc2c(ccc3nc(N)nc(N)c32)n1,95%,0%,65%
CC(=O)Nc1ccc(CN(Cc2ccc(F)cc2)Cc2cccc(Oc3ccccc3)c2)cc1,88%,82%,0%
O=C(Nc1ccc(-c2nc3ccccc3[nH]2)cc1)C1CCCN(CC2CC2)C1 (configuration not stated),89%,8%,6%
O=C(O)C(F)(F)F.O=S(=O)(c1ccccc1)n1ccc2cc(Nc3ncnc4cc(C#C[C@H]5CCCN5)sc34)ccc21,85%,56%,50%
CCN(CC)CCN(CCN(CC)CC)c1ccc2c(c1)Sc1c(Cl)ccc(Cl)c1S2.Cl,98%,94%,31%
O=C(CCCCCNC(=O)c1ccc(O)c(-c2ccc(Cl)c(Cl)c2)c1)NC1CCCc2ccccc21 (configuration not stated),97%,13%,0%
CCOC(=O)C1=C(C)N=c2sc(=Cc3cc(Cl)ccc3O)c(=O)n2C1c1ccc2c(c1)OCO2 (configuration not stated),96%,91%,0%
C=C[C@]1(C)C[C@@H](OC(=O)NC(=O)CCCS(=O)(=O)c2nnc(C)s2)[C@]2(C)[C@H](C)CC[C@]3(CCC(=O)[C@H]32)[C@@H](C)[C@@H]1O,94%,97%,0%
